In PubChem BioAssay AID651687 (Broad Institute, 2012):
The whole screen tested about 350,000 compounds, of which about 600 (0.17%) were called active. For the sample, actives were picked, then their nearest neighbours and some compounds at random. Values without a mark were called inactive.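 How the source made its calls: active means every replicate shows inhibition of at least 40%; inconclusive means mean inhibition at least 40% but some replicate below; inactive means the rest.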

experiment: inhibitors of PGC1a acetylation signal, primary screen, cell-based, U2OS, AlphaScreen, inhibitor mode (AID 651687); conditions: AlphaScreen anti-acetyl-lysine, at 15.6 µM, active compounds read high;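 further: 0% = neutral control wells and 100% = positive control wells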

| SMILES | inhibition |
| --- | --- |
| CCOC(=O)c1cccc(C2=C(CNC(=O)c3ccncc3)[C@H]3CC[C@@H](C2)N3Cc2ccccc2)c1 | -1.43% |
| O=C(Cc1ccncc1)N1CCCCN2[C@H](CO)[C@@H](c3ccc(C#CC4(O)CCCC4)cc3)[C@H]2C1 | -7.38% |
| O=C(NCC1=C(c2ccc3ccccc3c2)C[C@@H]2CC[C@H]1N2Cc1ccco1)c1cccs1 | -0.267% |
| COC1C(O)C(C)OC(OC2CCC3(C=O)C(CCC4C3CCC3(C)C(C5=CC(=O)OC5)CCC43O)C2)C1O (stereo not given) | 82.1% (active) |
| O=C(Cc1ccncc1)N1CCCCN2[C@@H](CO)[C@H](c3ccc(-c4ccncc4)cc3)[C@@H]2C1 | 1.83% |
| O=C(c1ccccc1)C(O)(CN1CCCCC1)c1ccccc1 (stereo not given) | -2.16% |
| c1ccc(C(CN2CCCCC2)c2ccccc2)cc1 | 40.7% (active) |
| COC(=O)C1=C(c2ccc(OCc3ccccc3)cc2)C[C@@H]2CC[C@H]1N2C(=O)NCc1cccc(F)c1 | -39.8% |
| COC(=O)C(c1ccccc1)N1CCCCCC1 (stereo not given) | 5.94% |
| O=c1[nH]c2ccccc2n1C1CCN(C(c2ccccc2)c2nnnn2Cc2ccccc2)CC1 (stereo not given) | 10.6% |
| N#Cc1cccc(-c2ccc([C@H]3[C@@H](CO)N4CCCCN(C(=O)Cc5cccnc5)C[C@@H]34)cc2)c1 | -1.39% |
| COC(=O)C[C@@H]1CC[C@@H]2NC[C@@H](O)COC[C@H]2O1 | -2.11% |
| CCC(C)(O)C(=O)OC1C(=O)OC2CC3C(C)=CC(=O)C(O)C3(C)C3C4(O)OCC23C1C(C)C4O (stereo not given) | 80% (active) |
| OC[C@@H]1[C@H]2c3ccccc3NC[C@H]2N1Cc1cccnc1 | 3.98% |
| O=C(Cc1cccnc1)N1CCCCN2[C@@H](CO)[C@H](c3ccc(C#CC4CCCC4)cc3)[C@@H]2C1 | -10.8% |
